A selection: hits, their analogues and other compounds. The true share with any hit is near 3.9%.
HIF-2a inh – inhibitors of HIF-2a. 786-0 RCC cells HIF-2a reporter, luciferase luminescence, overnight. inhibition, % at 18.8 µM. 0.72% of 360,000 active;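 active = inhibition of the luminescence signal of 40% or more relative to plate controls, in a single-dose primary screen at 18.75 µM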
KKLEB tox – counter-screen for CF NF-kB inhibitors: cytotoxicity; 0.36% of 360,000 active; KKLEB CF airway cells viability, ATPlite luminescence, overnight; stronger effect = lower value; cells stimulated with P. aeruginosa culture filtrate; activity change (cytotoxicity), % at 5 µM;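 active = corrected activity change at or below -50% at 5 µM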
CF NFkB block – inhibitors of cystic fibrosis induced NF-kB; 0.86% of 360,000 active; KKLEB NF-kB-GFP reporter, PAF-induced, GFP fluorescence overnight; inhibition, % at 5 µM;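 active = at least 50% inhibition at 5 µM, scaled per plate between neutral and stimulator controls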;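 also: PAF is a Pseudomonas aeruginosa culture filtrate used as stimulus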
TWEAK-Fn14 inh – inhibitors of TWEAK-Fn14 interaction signaling; TWEAK-stimulated Fn14 reporter cells, luciferase luminescence, 8 h; inhibition, % at 10 µM; 2% of 360,000 active; AID 1159606; in the data active = inhibition above about 50%
TROY NFkB inh – blocks TROY-dependent signaling in reporter cells; Q293 LMP1-TROYcd NF-kB luciferase reporter, 4 h; AID 1347056; 0.98% of 360,000 active; inhibition, % at 10 µM;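 active = compounds whose plate-normalised and pattern-corrected inhibition of the luciferase reporter signal at the single screening dose is 50% or more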
Peg3 prom inh-1 – Peg3 promoter activity inhibition; HeLa PEG-Prom luciferase reporter, luminescence, overnight; inhibition, % at 20 µM; 1.7% of 360,000 active; AID 588405;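 active = inhibition of at least 50% at 20 µM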
Peg3 prom inh-2 – Peg3 promoter inhibition confirmation | shares compounds with Peg3 prom inh-1 | HeLa PEG-Prom luciferase reporter, luminescence, overnight | inhibition, % at 20 µM | 84% of 1,300 active | AID 602417;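 active = at 20 µM dose, 40% or more inhibition averaged across four replicates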
CF NFkB inh conf – CF NF-kB inhibition confirmation, single concentration; shares compounds with CF NFkB block; AID 602472; 64% of 1,300 active; KKLEB CF airway cells, PAF-induced NF-kB-GFP fluorescence, overnight; inhibition, % at 5 µM; in the data active = inhibition above about 40%;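 also: stimulus PAF is a Pseudomonas aeruginosa filtrate and not platelet activating factor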
Mdm2-MdmX confirm – Mdm2/MdmX (human) interaction inhibition, confirmed; shares compounds with HIF-2a inh; SaOS-2 split-luciferase Mdm2/MdmX complementation, luminescence; inhibition, % at 8 µM; 99% of 740 active;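 active = mean inhibition of the luminescence signal across two replicates at or above 26 percent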
Target sequence (O15151 whole entry, looked up): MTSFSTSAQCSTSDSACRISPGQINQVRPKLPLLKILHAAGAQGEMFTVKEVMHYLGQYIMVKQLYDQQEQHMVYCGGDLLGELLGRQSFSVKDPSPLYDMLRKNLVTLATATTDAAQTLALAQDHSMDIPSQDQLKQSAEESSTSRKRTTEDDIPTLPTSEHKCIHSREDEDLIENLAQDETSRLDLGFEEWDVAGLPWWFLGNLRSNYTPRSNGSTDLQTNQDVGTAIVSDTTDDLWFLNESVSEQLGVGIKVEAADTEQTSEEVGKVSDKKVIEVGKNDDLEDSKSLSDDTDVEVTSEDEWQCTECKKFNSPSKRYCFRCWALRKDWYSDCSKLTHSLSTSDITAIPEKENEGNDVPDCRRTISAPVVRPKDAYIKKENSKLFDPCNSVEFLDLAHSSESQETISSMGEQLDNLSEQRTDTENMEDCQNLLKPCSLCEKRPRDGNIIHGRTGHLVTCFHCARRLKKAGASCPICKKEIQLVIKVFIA
Target sequence (Q00987 whole entry, looked up): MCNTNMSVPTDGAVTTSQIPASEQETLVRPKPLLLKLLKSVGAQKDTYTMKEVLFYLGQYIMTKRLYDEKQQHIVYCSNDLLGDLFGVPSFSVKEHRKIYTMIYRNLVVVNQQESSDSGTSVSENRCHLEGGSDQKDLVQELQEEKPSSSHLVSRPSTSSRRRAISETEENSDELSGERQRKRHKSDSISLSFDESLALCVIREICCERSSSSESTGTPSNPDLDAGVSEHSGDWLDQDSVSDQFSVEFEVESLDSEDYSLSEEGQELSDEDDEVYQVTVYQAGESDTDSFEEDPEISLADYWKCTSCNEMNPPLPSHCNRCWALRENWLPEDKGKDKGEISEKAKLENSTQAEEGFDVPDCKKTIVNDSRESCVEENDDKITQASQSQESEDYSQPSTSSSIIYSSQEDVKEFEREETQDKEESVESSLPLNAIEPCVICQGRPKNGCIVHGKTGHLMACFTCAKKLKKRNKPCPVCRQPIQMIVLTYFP
HIF-2a inh conf – confirmation of HIF-2a inhibitors; shares compounds with HIF-2a inh; 786-0 RCC cells, HIF-2a luciferase reporter luminescence, overnight; inhibition, % at 18.8 µM; 56% of 1,800 active; AID 651580;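 active = mean inhibition across four replicates of at least 40 percent at the single tested concentration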
HIF-1a cs – inhibits HIF-1a reporter, a counter-screen for HIF-2a inhibitors. shares compounds with HIF-2a inh. MiaPaCa-2 HIF-1a luciferase reporter, desferoxamine, overnight. inhibition, % at 18.8 µM. 72% of 1,800 active;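 active = mean inhibition of the reporter signal across four replicates at the single tested dose of 50% or more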
Of the large screens only hits and unclear results are named; the others gave an inactive call (follow-up assays come after a bar, where shown).

O=C(Nc1cccc2nsnc12)c1ccc2c(c1)OCCO2	none
COc1ccccc1N1CCN(Cc2cc(=O)oc3cc(C)ccc23)CC1	none
O=C(Nc1cc(S(=O)(=O)N2CCOCC2)ccc1Cl)c1cc([N+](=O)[O-])ccc1Cl	HIF-2a inh 62, TWEAK-Fn14 inh 77, Peg3 prom inh-1 109 | Peg3 prom inh-2 84 | HIF-2a inh conf 50 | HIF-1a cs inactive
COC(=O)c1c(NC(=O)c2ccc([N+](=O)[O-])o2)sc2c1CCN(C(C)C)C2	CF NFkB block 75, Peg3 prom inh-1 94 | Peg3 prom inh-2 69 | Mdm2-MdmX confirm 84
NCCCNc1nc(N)c([N+](=O)[O-])c(NC2CCCCC2)n1	HIF-2a inh 48, Peg3 prom inh-1 67 | Peg3 prom inh-2 80 | HIF-2a inh conf inactive | HIF-1a cs 99
CN(CC(=O)Nc1ccc(Cl)cc1)C(=O)CCc1c[nH]c2ccccc12	none
Cc1ccc(Cn2ccc(C3CC3)n2)cc1	none
Cc1cc2c(c(/C=C/C(=O)c3ccccc3)c1)OC1(C=C2)Oc2ccccc2C(=O)N1C (stereo unspecified)	HIF-2a inh 80, CF NFkB block 62, TWEAK-Fn14 inh 69, Peg3 prom inh-1 80 | Peg3 prom inh-2 99 | CF NFkB inh conf inactive | HIF-2a inh conf 62 | HIF-1a cs 105
Cc1ccc(NC(=O)c2cc(-c3ccccc3)nn2-c2ccccc2)cc1	none
O=C(c1ccco1)N1CCN(S(=O)(=O)c2ccc(Cl)cc2)CC1	none
O=[N+]([O-])c1ccc(-c2nc(C(Cl)Cl)c3ccccc3n2)cc1	Peg3 prom inh-1 64 | Peg3 prom inh-2 inactive | Mdm2-MdmX confirm 102
C(=NN1CCCCCC1)c1ccc2ccccc2n1	HIF-2a inh 87, KKLEB tox -84, TWEAK-Fn14 inh 104, TROY NFkB inh 87, Peg3 prom inh-1 91 | Peg3 prom inh-2 96 | HIF-2a inh conf 97 | HIF-1a cs 103
O=C1OCCN1CC(=O)N1CCc2c([nH]c3ccccc23)C1c1ccccn1 (stereo unspecified)	none
O=C(NCCc1ccccc1)c1ccc2c(c1)OCCO2	HIF-2a inh 84, TWEAK-Fn14 inh 99, TROY NFkB inh 83, Peg3 prom inh-1 105 | Peg3 prom inh-2 90 | HIF-2a inh conf 91 | HIF-1a cs 95
COc1ccc(S(=O)(=O)Nc2ccccc2)cc1	none
Cc1cc(C)cc(NS(=O)(=O)c2ccc3c(c2)c(=O)n(C)c(=O)n3C)c1	HIF-2a inh 50, Peg3 prom inh-1 54 | Peg3 prom inh-2 70 | HIF-2a inh conf 41 | HIF-1a cs 101
COc1ccc(-n2c(=O)c3ccccc3n(Cc3ccc(F)cc3)c2=O)cc1OC	none
CC(C)(C)c1ccc(/C=N/Nc2ccc(C(=O)O)cc2)cc1	HIF-2a inh 74, TWEAK-Fn14 inh 93, TROY NFkB inh 59, Peg3 prom inh-1 80 | Peg3 prom inh-2 73 | HIF-2a inh conf 76 | HIF-1a cs inactive
O=C(NCCc1ccccc1)c1ccc2c(c1)OCCCO2	HIF-2a inh 92, KKLEB tox -52, TWEAK-Fn14 inh 101, TROY NFkB inh 84, Peg3 prom inh-1 108 | Peg3 prom inh-2 94 | Mdm2-MdmX confirm 99
COc1ccc(OCc2cccc(C(=O)O)c2)cc1	HIF-2a inh 93, TWEAK-Fn14 inh 53, Peg3 prom inh-1 96 | Peg3 prom inh-2 90 | Mdm2-MdmX confirm 93 | HIF-2a inh conf 97 | HIF-1a cs inactive
COc1cc(CNC(=O)Nc2nc(C(N)CCc3ccccc3)cs2)cc(OC)c1OC (stereo unspecified)	none
COCc1cc(CN2CCCC2)c(O)c2ncccc12	none
Cc1cc2sc3ccc(C#CC4(O)CCCCC4)cc3c(=O)c2cc1C	HIF-2a inh 93, TWEAK-Fn14 inh 106, TROY NFkB inh 90, Peg3 prom inh-1 99 | Peg3 prom inh-2 97 | Mdm2-MdmX confirm 101 | HIF-2a inh conf 97 | HIF-1a cs 103
O=C(Nc1cccc(C(=O)O)c1)Nc1ccc2c(c1)OCO2	HIF-2a inh 83, Peg3 prom inh-1 84 | Peg3 prom inh-2 74 | Mdm2-MdmX confirm 64
O=C(OCC(F)(F)F)c1cccc(COc2ccc3ccccc3c2)c1	HIF-2a inh 83, Peg3 prom inh-1 73 | Peg3 prom inh-2 77 | HIF-2a inh conf 90 | HIF-1a cs inactive
CCCS(=O)(=O)c1cnc(C2COc3ccccc3O2)nc1N (stereo unspecified)	HIF-2a inh 81, TWEAK-Fn14 inh 102, TROY NFkB inh 81, Peg3 prom inh-1 88 | Peg3 prom inh-2 77 | HIF-2a inh conf 89 | HIF-1a cs 90
Cc1cccc(/C=N/Nc2ccc3ccccc3n2)c1	HIF-2a inh 52, TWEAK-Fn14 inh 93, TROY NFkB inh 84, Peg3 prom inh-1 67 | Peg3 prom inh-2 70 | HIF-2a inh conf 88 | HIF-1a cs 90
CC1=C(C#N)CCC(=O)N1Cc1c(F)cccc1Cl	none
COc1cc(/C=C/C(=O)N2CCC=CC2=O)cc(OC)c1OC	HIF-2a inh 94, CF NFkB block 81, TWEAK-Fn14 inh 92, Peg3 prom inh-1 104 | Peg3 prom inh-2 94 | CF NFkB inh conf inactive | HIF-2a inh conf 83 | HIF-1a cs 103
O=C1CCC2S/C(=C/Nc3ccc(C(F)(F)F)cc3)C(=O)N12 (stereo unspecified)	HIF-2a inh 97, TWEAK-Fn14 inh 86, Peg3 prom inh-1 67 | Peg3 prom inh-2 89 | HIF-2a inh conf 98 | HIF-1a cs 105
O=C(O)CSCC(=O)Nc1ccc(C2CCCCC2)cc1	HIF-2a inh 81, TWEAK-Fn14 inh 92, TROY NFkB inh 83, Peg3 prom inh-1 71 | Peg3 prom inh-2 77 | HIF-2a inh conf 95 | HIF-1a cs 94
